Test results reported in PubChem BioAssay AID624330 (Southern Research Specialized Biocontainment Screening …, 2012).
Where “and” joins values, the source holds several entries; their conditions need not be identical. Identical values can stand only once. About 2,100 (0.62%) of roughly 340,000 compounds were called active.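 How the source made its calls: active means first-screen hits whose inhibition reached a set limit at any dose in the follow-up dose series; inconclusive means inhibition above the set first-screen limit but never retested; inactive means the rest.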 A selection follows. Results with a measured potency or affinity are listed apart.

What follows are molecules tested against Rac GTPase-activating protein 1 (Homo sapiens) (UniProt Q9H0H5) (assay: blockers of MgcRacGAP-driven Rac1 GTP hydrolysis – biochemical, ADP Hunter fluorescence, primary and confirmatory, confirmation (AID 624330;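 further: fluorescence reports GDP produced by GAP-driven GTP hydrolysis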)). Settings: MgcRacGAP-stimulated Rac1 GTP hydrolysis, at 30 µM, stronger effect = higher value, GST-tagged Rac1 F28L mutant substrate.
Rac GTPase-activating protein 1 (Homo sapiens), sequence (Q9H0H5 whole entry, looked up): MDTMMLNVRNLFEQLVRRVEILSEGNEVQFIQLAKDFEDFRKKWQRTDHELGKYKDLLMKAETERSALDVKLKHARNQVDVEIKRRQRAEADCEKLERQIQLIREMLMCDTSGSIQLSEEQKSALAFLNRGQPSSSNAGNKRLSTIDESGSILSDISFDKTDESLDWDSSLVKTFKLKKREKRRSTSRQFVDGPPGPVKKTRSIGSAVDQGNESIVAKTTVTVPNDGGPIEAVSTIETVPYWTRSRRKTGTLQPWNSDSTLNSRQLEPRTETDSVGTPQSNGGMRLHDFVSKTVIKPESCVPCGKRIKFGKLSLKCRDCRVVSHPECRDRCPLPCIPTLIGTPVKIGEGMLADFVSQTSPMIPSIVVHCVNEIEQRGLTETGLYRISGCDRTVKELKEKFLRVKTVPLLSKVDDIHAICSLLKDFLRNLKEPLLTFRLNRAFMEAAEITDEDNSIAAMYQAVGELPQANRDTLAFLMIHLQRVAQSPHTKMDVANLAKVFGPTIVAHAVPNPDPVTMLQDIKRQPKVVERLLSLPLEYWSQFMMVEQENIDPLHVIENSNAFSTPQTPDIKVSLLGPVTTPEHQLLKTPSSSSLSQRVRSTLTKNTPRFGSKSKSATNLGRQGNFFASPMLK

inhibition, inactive:
Cc1cccc(C(C)C)c1NC(=O)COC(=O)c1cc2ccccc2oc1=O 4.05%
CCOC(=O)C1CCN(C(=O)Cn2nc(C)n3nc(-c4ccc(OC)cc4)cc3c2=O)CC1 4.91%
CCOC(=O)C(O)(CC(=O)c1ccc(Cl)cc1)C(=O)OCC 3.02%
OCCn1c(-c2ccccc2)csc1=Nc1ccccc1 7.22%
CCn1c(-c2ccccc2)csc1=Nc1ccc(S(=O)(=O)O)cc1 9.33%
CCOC(=O)CC1CCCCN1C(=O)CCCn1nnnc1CN1CCOCC1 (configuration not stated) 7.71%
Cc1ccc(OCC(=O)N2CCN(C(=O)c3ccc([N+](=O)[O-])cc3)CC2)cc1 4.34%
Cc1cccc(OCC(=O)N2CCN(C(=O)Cc3ccccc3)CC2)c1 8.65%
Cc1cccc(OCC(=O)N2CCN(C(=O)COc3ccc(Cl)cc3)CC2)c1 9.73%
O=C(COc1ccc2ccccc2c1)N1CCCC1 7.41%
O=C(COc1ccc2ccccc2c1)N1CCN(C(=O)c2cccnc2)CC1 8.31%
CCOC(=O)N1CCN(C(=O)COc2ccc([N+](=O)[O-])cc2)CC1 -2.93%
CCn1ccnc1CN(C)C(=O)C1CCC(=O)N(Cc2cccc(C(F)(F)F)c2)C1 (configuration not stated) 4.11%
COc1cc(NC(=O)COC(=O)CNS(=O)(=O)c2ccc(F)c(F)c2F)cc(OC)c1 9.27%
COc1ccc(-n2nc(C(=O)NCC(=O)NCCN(C)C)c3ccccc3c2=O)c(OC)c1 8.96%
Cc1nn(C)cc1CNC(=O)/C=C/c1cnn(C)c1 -2.3%
O=[N+]([O-])c1ccc(N2CCCCC2)nc1N1CCCCC1 2.43%
O=C(COC(=O)C1CCN(c2ccc(C(F)(F)F)cn2)CC1)NCc1ccccc1 2.35%
CC12CCC(=O)N1C(C(=O)OCC(=O)Nc1ccc(S(N)(=O)=O)cc1)CS2 (configuration not stated) 0.82%
N#Cc1ccc(-c2csc(NC(=O)c3ccc(N4C(=O)CCC4=O)cc3)n2)cc1 6.12%
O=c1/c(=C/c2cccc3ccccc23)sc2ncnn12 17.9%
CCCCOc1ccc(/C=c2\sc3ncnn3c2=O)cc1 8.68%
CN1CCN(C(=O)CN(C)S(=O)(=O)c2cc(Cl)ccc2Cl)CC1 1.86%
COc1ccccc1CNC(=O)CNC(=O)N1CC(=O)Nc2ccccc21 10.5%
COc1ccccc1CNCc1ccc(C)cc1 7.48%
O=C(CNCc1ccco1)Nc1ccccc1-n1cccc1 12.8%
O=C1CN(C(=O)CNCc2ccccc2)c2ccccc2N1 23.4%
COc1ccc(CNCC(=O)Nc2ccccc2-n2cccc2)cc1 36.5%
COc1ccccc1CNCC(=O)Nc1ccc(C(F)(F)F)cc1 25%
COc1ccccc1CNCC(=O)Nc1ccc(C#N)cc1 31.8%
COc1ccccc1CNC(=O)Cc1ccc(C)cc1 4.63%
O=CNc1ccccc1Oc1ccccc1 8.55%
Cc1ccc(N(C(=O)c2snc(C(N)=O)c2N)C(C(=O)NC2CCCC2)c2ccc(C)o2)cc1 (configuration not stated) 2.21%
CC(=O)c1ccc(NC(=O)CSc2nnc(C3CC3)n2C)cc1 -6.69%
O=C(CSc1cn(CCNC(=O)c2ccc3ccccc3c2)c2ccccc12)NCc1ccco1 11.1%
CC(C)C(=O)Nc1ccc2c(c1)nc1n2CCSC1 5.79%
Cc1ccccc1OCC(O)CN1CCC(C)CC1 (configuration not stated) 8.53%
CC1CCN(CC(O)COc2ccc(OCC(O)CN3CCC(C)CC3)cc2)CC1 (configuration not stated) 15.7%
Cn1ccnc1C(=O)c1cc(SCC(=O)N2CCOCC2)nc2ccccc12 -0.39%
S=C1SC2(CCCCCC2)NC2=C1CCCCC2 8.68%
CCOC(=O)CCSc1nc(C)c2cc(C)ccc2n1 5.59%
Cc1ccc(Oc2coc3cc(OC(=O)c4cccs4)ccc3c2=O)cc1 1.09%
Cc1c(O)ccc2c(=O)c(Oc3ccccc3)coc12 9.78%
CC1NC(=O)c2cc3ccccc3cc2-n2c1nc1cc(Cl)ccc1c2=O (configuration not stated) 9.82%
CC(Oc1ccc(Cl)cc1)C(=O)Nc1ccccc1N1CCOCC1 (configuration not stated) 2.3%
NN1C(=O)/C(=C2/Sc3ccccc3N2CCCS(=O)(=O)O)SC1=S 12.5%
CCN1/C(=C2/SC(=S)NC2=O)Sc2ccccc21 1.71%
CCOC(=O)N1CCN(S(=O)(=O)c2c(C)nc3sccn3c2=O)CC1 8.06%
O=C1/C(=C\c2ccc([N+](=O)[O-])cc2)CCc2ccccc21 2.14%
COc1ccc(C=C2CS(=O)(=O)CC(=Cc3ccc(OC)cc3)C2=O)cc1 8.37%
O=[N+]([O-])c1ccc(N2CCN(S(=O)(=O)c3ccc(Cl)c(Cl)c3)CC2)cc1NCCN1CCOCC1 -6.11%
COc1ccccc1NC(=O)c1cc2ccc(O)cc2o/c1=N\O 16.6%
COc1ccc2o/c(=N\O)c(C(=O)Nc3ccc(C)cc3)cc2c1 6.76%
CCOC(=O)C1=CN(Cc2cccc(-c3ccc(F)cc3)c2)S(=O)(=O)N(C)C1C (configuration not stated) 8.9%
Cc1cc(C)nc(Nc2ccc(Cl)cc2C)n1 4.71%
Cc1nc2sc(C(c3cccs3)N3CCC4(CC3)OCCO4)c(O)n2n1 (configuration not stated) 1.65%
Cc1cc(C)c2ccc(=O)n(CC(=O)N/N=C/c3ccccc3Cl)c2n1 5.91%
Cc1ccc(C)c2c1[nH]c1ccccc12 10.6%
COc1cc2[nH]c3ccccc3c2cc1C -5.8%
Cc1ccc(C(C)C)c(OC/C(O)=C(\C#N)c2nc3ccccc3[nH]2)c1 6.88%
CC1(C)C(c2ccccc2)=[N+]([O-])C2(CCCCC2=O)N1O (configuration not stated) 1.13%
CCOC(=O)C1CCN(S(=O)(=O)CCNC(=O)c2ccc(F)cc2)CC1 6.46%
O=S(=O)(O)c1cc(O)ccc1O 4.04%
Oc1ccc(N=Nc2ccc(Br)cc2)c(O)c1 12.2%
O=S(=O)(O)c1cccc2c(N=Nc3ccc(O)c4ncccc34)cccc12 18.4%
O=[N+]([O-])c1ccc(N=Nc2ccc(O)cc2O)cc1 7.64%
O=C(Cc1ccc(F)cc1)NC(Cc1c[nH]c2ccccc12)C(=O)O (configuration not stated) -3.39%
Cc1c(Cl)cnc(NC(=O)CSc2nnnn2C)c1Cl 3.41%
OCCN1CCN(CCCN2c3ccccc3Sc3ccc(Cl)cc32)CC1 31.9%
CC(=O)c1ccc2c(c1)N(CCCN(C)C)c1ccccc1S2 12.4%
CN1CCN(CCCN2c3ccccc3Sc3ccc(C(F)(F)F)cc32)CC1 7.89% and 12.7% and 6.18%
CN(C)CCCN1c2ccccc2Sc2ccc(Cl)cc21 22% and 17.9%
CNc1ccc(/C=C/C(=O)c2cccc3ccccc23)cc1[N+](=O)[O-] 1.28%
CCN(C(=O)COC(=O)/C=C/c1c(C)nn(-c2ccccc2)c1C)C1CCS(=O)(=O)C1 (configuration not stated) 5.67%
CC(=O)c1ccc(NC(=O)CN2CCN(c3ccccc3)CC2)cc1 5.48%
CC[C@H](C)NC(=O)CCCCCn1c(=S)[nH]c2c([nH]c3ccc(OC)cc32)c1=O 3.32%
COc1ccc2[nH]c3c(=O)n(CCCCC(=O)N4CCCC4)c(=S)[nH]c3c2c1 23.1%
COc1ccc2[nH]c3c(=O)n(Cc4ccc(C(=O)N5CCCC5)cc4)c(=S)[nH]c3c2c1 4.08%
COc1ccc2[nH]c3c(=O)n(Cc4ccc(C(=O)N5CCCCCC5)cc4)c(=S)[nH]c3c2c1 6.08%
CC(C)(CO)CNC(=O)CCc1nnc(-c2ccc(-c3ccccc3)cc2)o1 9.2%
CC(OC(=O)c1ccc(-c2ccc(O)cc2)cc1)C(=O)NC1CCCCC1C (configuration not stated) 8.27%
CC(C)CN1CCC(Oc2cccc(C(=O)NCCc3ccccc3)c2)CC1 11.2%
CC(=O)c1sc(NC(=O)c2cccc(N3C(=O)CCC3=O)c2)nc1-c1ccccc1 2.55%
C[C@@H]1CN([C@@H](C)CO)C(=O)CCCn2nncc2CO[C@H]1CN(C)S(=O)(=O)c1ccc2c(c1)OCCCO2 7.05%
Cc1ccc([C@@H]2C[C@H]3[C@@H](CN2S(=O)(=O)c2ccc(Cl)cc2)C(=O)C[C@@H](c2ccccc2)N3S(=O)(=O)c2ccc(C)cc2)cc1 17.6%
Cc1ccc(C2/C=C\CC(NC(=O)OCC3c4ccccc4-c4ccccc43)CC(=O)N2Cc2ccccc2)cc1 (configuration not stated) 7.21%
CCCC1=[N+](CC(C)=O)CCn2c(C)ccc21 -4.62%
Cc1c(-c2ccccc2)cn2c1-c1ccc(C)n1CC2 5.62%
COc1cc2c(cc1NC(=O)CSc1nc3cc(Cl)ccc3s1)oc1ccccc12 5.98%
CCc1ccc(-c2nn(Cc3ccccc3)cc2C(=O)NCC2CCCO2)cc1 (configuration not stated) 0.77%
CC(=O)Nc1ccc(/C=N/NC(=O)c2cc(-c3ccco3)nc3ccccc23)cc1 6.26%
O=C(N/N=C/c1cccc(F)c1)c1cc(-c2ccco2)nc2ccccc12 7.31%
